Test [1] concerns the target Cytochrome P450 1A2 (Homo sapiens) (UniProt P05177). In words: p450-cyp1a2 (AID 410; calls by dose curve; further: potency means the concentration at half of the fitted maximal effect). The essentials: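 Human CYP1A2 (20nM) demethylated Luciferin-ME at its Km (100uM) in 100mM KPO4. After 10 min compound preincubation, NADPH regeneration ran the reaction 60 min at room temperature. Luciferin was read by luminescence, normalized to 57 uM furafylline.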
Test [2] is described as follows: NFAT Signaling Pathway (AID 444; active means well fitted curve in either direction with a large enough effect, not every such curve was filed as active;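 further: carbachol stimulus at about its EC50 of 1 µM final; on the % scale 0 is the no-effect control and ±100 the full control effect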). To be noted: Jurkat NFAT-bla M1, carbachol, beta-lactamase ratio, 5 h; at 7.69 µM (top of the series) unless noted. The essentials:
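Jurkat cells with NFAT-driven β-lactamase reporter and co-expressed M1 receptor, stimulated with carbachol (final 1 uM, ~EC50), compound titration, 5 h at 37 °C. CCF4 loaded 1 h at RT; 460/530 nm ratio gave %activity and AC50.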

A short description of test [3]: Stat Signaling Pathway (AID 446; active means well fitted curve in either direction with a large enough effect, not every such curve was filed as active;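 further: ME-180 cervical cancer cells given 40 pM IL-6 alongside compound; SIE-controlled beta-lactamase reporter measured as 460/530 nm FRET emission ratio; on the % scale 0 is the no-effect control and ±100 the full control effect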). To be noted: ME-180 SIE beta-lactamase reporter, IL-6 stimulated, 5 h; at 7.69 µM (top of the series) unless noted. The essentials:
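Screening format detects activators and inhibitors alike: ME-180 SIE-bla cells stimulated at 40 pM IL-6 for 5 hrs with compound, then dual-emission beta-lactamase read at 405 nm excitation.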

Test [4] deals with Glucocorticoid receptor (Homo sapiens) (UniProt P04150). In words: GR-GFP Redistribution (AID 450;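 active means compounds whose dose series gives a full or clear partial fitted curve of increased nuclear translocation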; further: potency means the concentration at half of the fitted maximal effect). To be noted: U2OS GR-GFP nuclear translocation, laser cytometry, 2 h.
Glucocorticoid receptor (Homo sapiens), sequence (P04150 whole entry, looked up, the tested form may be a part): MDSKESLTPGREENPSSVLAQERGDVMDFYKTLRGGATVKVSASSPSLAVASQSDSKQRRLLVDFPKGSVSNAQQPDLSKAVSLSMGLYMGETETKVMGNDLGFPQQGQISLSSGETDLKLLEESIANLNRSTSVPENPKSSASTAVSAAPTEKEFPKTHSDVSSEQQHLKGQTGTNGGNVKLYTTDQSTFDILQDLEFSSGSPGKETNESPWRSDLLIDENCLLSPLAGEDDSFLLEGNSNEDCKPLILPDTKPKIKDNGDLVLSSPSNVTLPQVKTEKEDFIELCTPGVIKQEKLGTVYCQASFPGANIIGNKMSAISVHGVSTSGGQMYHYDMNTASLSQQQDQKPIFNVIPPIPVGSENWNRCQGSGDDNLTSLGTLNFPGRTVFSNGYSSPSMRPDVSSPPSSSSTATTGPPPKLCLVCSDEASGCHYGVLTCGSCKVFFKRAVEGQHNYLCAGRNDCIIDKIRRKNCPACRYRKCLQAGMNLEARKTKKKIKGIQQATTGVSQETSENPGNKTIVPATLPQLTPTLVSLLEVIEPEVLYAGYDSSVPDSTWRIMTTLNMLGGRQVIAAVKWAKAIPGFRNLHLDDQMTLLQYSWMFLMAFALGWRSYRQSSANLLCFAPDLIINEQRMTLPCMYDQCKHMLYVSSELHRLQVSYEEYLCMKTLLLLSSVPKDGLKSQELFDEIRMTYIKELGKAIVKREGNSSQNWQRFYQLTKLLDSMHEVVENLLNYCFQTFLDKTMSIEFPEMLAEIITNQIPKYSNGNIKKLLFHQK
Test [5] shares this target. In words: GR-EFC Redistribution (AID 451; calls by dose curve; further: potency means the concentration at half of the fitted maximal effect). To be noted: CHO-K1 GR-EFC translocation, beta-gal luminescence, 2 h. Summed up: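 CHO-K1 cells expressing nuclear EA and GR-ED fragments of b-gal; compounds titrated up to 46 uM final, 2 h at 37 C. GR nuclear translocation read as complemented b-gal luminescence after 1 h RT detection.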
Test [6] deals with Mitogen-activated protein kinase 10 (Mus musculus) (UniProt Q61831). In words: JNK3 AlphaScreen Assay (AID 530; active means well fitted curve in either direction with a large enough effect, not every such curve was filed as active;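 further: kinase came from lysate of stimulated human HepG2 cells; signal reports phosphorylation of biotinylated GST-cJun 1-79 at Ser73 with 10 µM ATP; on the % scale 0 is the no-effect control and ±100 the full control effect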). Summed up:
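qHTS format: compounds tested as titrations against IL-1beta/TNF-alpha-activated HepG2 lysate JNK3 with biotin-GST-cJun substrate and 10 uM ATP at room temperature. Loss of anti-phospho-cJun AlphaScreen signal indicates inhibition.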
A general note: In Alpha technology, singlet oxygen from a donor bead excites a nearby acceptor bead.

For test [7], the target named is 3',5'-cyclic-AMP phosphodiesterase 4B (Homo sapiens) (UniProt Q07343). In words: qHTS Assay for Inhibitors of PDE-IV (AID 607; active means well fitted activation curve with a large enough effect in the main read-out, with a control signal flat, not every such curve was filed as active; further: % of control where 0% means no effect). The essentials: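 The readout is membrane depolarisation from a cAMP-sensing CNG channel, detected with a potential dye at ex 535/em 590. Cells were HEK293-derived (endogenous PDE-IV) at 1000 cells/well, titrated up to 22.9 uM final.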
3',5'-cyclic-AMP phosphodiesterase 4B (Homo sapiens), sequence (Q07343 whole entry, looked up): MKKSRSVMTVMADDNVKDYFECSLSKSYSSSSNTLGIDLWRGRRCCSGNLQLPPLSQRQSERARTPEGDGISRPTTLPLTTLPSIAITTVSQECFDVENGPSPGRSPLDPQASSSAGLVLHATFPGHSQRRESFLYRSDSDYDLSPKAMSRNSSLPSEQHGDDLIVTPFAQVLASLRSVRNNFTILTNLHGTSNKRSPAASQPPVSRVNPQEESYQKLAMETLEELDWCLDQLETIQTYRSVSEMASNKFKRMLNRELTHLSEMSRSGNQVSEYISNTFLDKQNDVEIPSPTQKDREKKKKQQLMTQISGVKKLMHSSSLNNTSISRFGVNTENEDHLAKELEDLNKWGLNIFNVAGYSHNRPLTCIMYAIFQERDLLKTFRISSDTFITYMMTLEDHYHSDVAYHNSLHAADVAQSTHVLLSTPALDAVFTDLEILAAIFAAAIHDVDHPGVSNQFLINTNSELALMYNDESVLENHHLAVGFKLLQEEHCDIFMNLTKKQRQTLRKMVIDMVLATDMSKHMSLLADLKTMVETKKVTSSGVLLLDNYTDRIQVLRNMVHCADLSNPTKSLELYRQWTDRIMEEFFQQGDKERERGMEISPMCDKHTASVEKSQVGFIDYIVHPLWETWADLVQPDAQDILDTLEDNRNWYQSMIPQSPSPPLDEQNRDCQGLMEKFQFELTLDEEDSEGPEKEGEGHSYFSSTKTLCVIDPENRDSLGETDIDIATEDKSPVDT
For orientation: Quantitative high-throughput screening tests each substance at several concentrations.

Test [8] concerns the target Dual specificity protein kinase CLK4 (Homo sapiens) (UniProt Q9HAZ1). In words: qHTS Assay for Inhibitors of CDC-like Kinase 4 (Kinase-Glo Assay) (AID 1770). Further: nearly all actives have a fitted effect of over 65% in size. Further: potency means the concentration at half of the fitted maximal effect. The essentials:
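25 nM Clk4 with 100 uM RS repeat peptide and 1 uM ATP (final) in Tris pH7.5, 10 mM MgCl2, 4.5 h at room temperature. Remaining ATP measured by Kinase-Glo luciferase luminescence.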

In test [9] the target is Ubiquitin carboxyl-terminal hydrolase 1 (Homo sapiens) (UniProt O94782). In words: Inhibitors of USP1/UAF1: Pilot qHTS (AID 504865). Further: nearly all actives have a fitted effect of over 35% in size. Further: potency means the concentration at half of the fitted maximal effect. Summed up: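 USP1/UAF1 complex at 1 nM preincubated 15 min at room temperature with compound, then Ub-Rho substrate added at 150 nM final. Fluorescence (480/540 nm) read kinetically in 50 mM HEPES pH 7.8, 0.5 mM EDTA, 1 mM TCEP, 0.1 mg/ml BSA, 0.01% Tween-20.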
Ubiquitin carboxyl-terminal hydrolase 1 (Homo sapiens), sequence (O94782 whole entry, looked up): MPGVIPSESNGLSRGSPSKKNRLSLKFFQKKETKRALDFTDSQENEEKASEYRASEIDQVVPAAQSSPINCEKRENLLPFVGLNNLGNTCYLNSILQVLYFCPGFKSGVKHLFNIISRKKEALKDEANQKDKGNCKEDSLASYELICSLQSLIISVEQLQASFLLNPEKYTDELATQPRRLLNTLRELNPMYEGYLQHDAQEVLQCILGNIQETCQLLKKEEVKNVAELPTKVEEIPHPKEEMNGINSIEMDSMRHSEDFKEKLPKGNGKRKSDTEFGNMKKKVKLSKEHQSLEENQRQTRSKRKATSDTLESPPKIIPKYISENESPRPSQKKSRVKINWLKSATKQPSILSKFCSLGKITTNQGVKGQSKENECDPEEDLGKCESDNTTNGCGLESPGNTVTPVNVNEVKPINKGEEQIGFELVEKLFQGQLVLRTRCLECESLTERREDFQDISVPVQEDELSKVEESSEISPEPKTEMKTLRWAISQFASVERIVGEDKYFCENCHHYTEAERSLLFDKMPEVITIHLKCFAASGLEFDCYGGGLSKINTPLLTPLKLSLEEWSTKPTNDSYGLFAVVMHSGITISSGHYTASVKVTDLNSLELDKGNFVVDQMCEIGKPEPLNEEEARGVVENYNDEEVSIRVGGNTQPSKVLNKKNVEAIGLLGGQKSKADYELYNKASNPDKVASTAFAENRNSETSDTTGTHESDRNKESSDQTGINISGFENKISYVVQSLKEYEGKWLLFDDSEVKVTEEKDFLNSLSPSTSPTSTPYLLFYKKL

Test [10] can be described thus: Primary qHTS for small molecule stabilizers of the endoplasmic reticulum resident proteome: Secreted ER Calcium Modulated Protein (SERCaMP) assay (AID 1508630). Further: on the % scale 0 is the no-effect control and ±100 the full control effect. The essentials:
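GLuc-SERCaMP-expressing SH-SY5Y cells, pretreated 16 h with compound, are challenged with thapsigargin to empty ER calcium stores; after 4 h, coelenterazine is added directly to the medium and luminescence is imaged.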

For test [11], the target named is Lysosomal acid glucosylceramidase (Homo sapiens) (UniProt P04062). In words: Glucocerebrosidase-p2 (AID 348; in the data active means potency below about 10 µM; further: potency means the concentration at half of the fitted maximal effect). Particulars: purified GBA, blue fluorogenic substrate, 40 min. The essentials: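 Compounds titrated from 0.6 nM upwards against 0.2 nM enzyme in pH 5.9 citric acid/KH2PO4, taurocholate, tween-20; blue fluorogenic substrate 80 uM, 40 min room temperature, stopped and read Ex 365/Em 440 for AC50.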
Lysosomal acid glucosylceramidase (Homo sapiens), sequence (P04062 whole entry, looked up): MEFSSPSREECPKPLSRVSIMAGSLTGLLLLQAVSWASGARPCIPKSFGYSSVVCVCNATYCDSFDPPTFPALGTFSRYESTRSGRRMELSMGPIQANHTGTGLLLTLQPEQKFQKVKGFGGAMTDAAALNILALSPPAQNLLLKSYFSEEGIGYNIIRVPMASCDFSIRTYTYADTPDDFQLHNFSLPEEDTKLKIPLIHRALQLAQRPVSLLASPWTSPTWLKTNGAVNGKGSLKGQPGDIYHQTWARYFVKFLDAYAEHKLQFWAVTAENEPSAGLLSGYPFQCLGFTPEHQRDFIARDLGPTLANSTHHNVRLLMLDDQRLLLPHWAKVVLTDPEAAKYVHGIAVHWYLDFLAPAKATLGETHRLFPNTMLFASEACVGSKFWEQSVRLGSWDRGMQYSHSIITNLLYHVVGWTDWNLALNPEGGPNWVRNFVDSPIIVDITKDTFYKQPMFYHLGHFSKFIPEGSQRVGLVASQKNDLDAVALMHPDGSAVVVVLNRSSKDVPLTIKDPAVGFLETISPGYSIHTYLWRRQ

A short description of test [12]: AP1 Signaling Pathway (AID 357; active means well fitted curve in either direction with a large enough effect, not every such curve was filed as active). Particulars: ME-180 AP-1-bla reporter, EGF-induced, beta-lactamase ratio, 5 h; at 7.69 µM (top of the series) unless noted. Summed up:
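Modulation of EGF-driven AP-1 transcription was assessed with a beta-lactamase reporter in ME-180 cells. Compound and EC50 EGF were co-incubated 5 hours at 37 °C before 2.5-hour CCF4 loading at room temperature and dual-emission reading.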

Test [13] concerns the target Cytochrome P450 3A4 (Homo sapiens) (UniProt P08684). In words: qHTS Assay for Activators of Cytochrome P450 3A4 (AID 885). Further: nearly all actives have a fitted effect of over 65% in size. Summed up:
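Steps: enzyme/substrate mix dispensed; compound added, 10 min RT; NADPH regeneration solution added, 60 min RT; luciferin detection buffer stops reaction; 20 min later luminescence measured.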

A short description of test [14]: qHTS Assay for Identification of Small Molecule Agonists for Hypoxia Response Element Signaling Pathway (AID 914; active means well fitted activation curve with a large enough effect in the signal ratio, with a control signal flat, not every such curve was filed as active; the % refers to the signal ratio; further: % of control where 0% means no effect). To be noted: ME-180 (cervical carcinoma) HRE-bla reporter, beta-lactamase ratio, CoCl2, 17 h; activation: active compounds read high. Summed up: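 AC50 values come from titration-series %Activity, taken as the 460/530nm ratio of CCF4 fluorescence (excitation 405nm). CellSensor HRE-bla ME-180 cells were treated 17 hours at 37 C with compound plus an EC50 level of CoCl2.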

In test [15] the target is Cytochrome P450 3A4 (Homo sapiens) (UniProt P08684). In words: qHTS Assay for Inhibitors and Substrates of Cytochrome P450 3A4 (AID 884). Further: nearly all actives have a fitted effect of over 50% in size. Further: potency means the concentration at half of the fitted maximal effect. The essentials:
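20 nM human CYP3A4 with 25 uM Luciferin-PPXE (at KM) in 200 mM KPO4, preincubated 10 min with compound; NADPH regeneration started a 60 min RT reaction. Luciferin detected by luminescence, normalized to 57 uM ketoconazole as full inhibition.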

The target in test [16] is Cytochrome P450 2C19 (Homo sapiens) (UniProt P33261). In words: qHTS Assay for Inhibitors and Substrates of Cytochrome P450 2C19 (AID 899). Further: potency means the concentration at half of the fitted maximal effect; nearly all actives have a fitted effect of over 60% in size. Summed up:
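Signal comes from luciferase acting on luciferin released by CYP2C19-mediated hydroxylation of Luciferin-H EGE, 10uM (KM). Assay mix: 5nM enzyme, 50mM KPO4; 60 min at 37C with NADPH regeneration. Data normalized against 57uM ketoconazole.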

Test [17] addresses Dual specificity protein kinase CLK4 (Homo sapiens) (UniProt Q9HAZ1). In words: qHTS Assay for Inhibitors of CDC-like Kinase 4 (ADP-Glo Assay) (AID 1771). Further: potency means the concentration at half of the fitted maximal effect; nearly all actives have a fitted effect of over 70% in size. Summed up:
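Clk4 (25 nM) was incubated 1 hr at room temperature with 100 uM RS repeat peptide and 1 uM ATP in buffer with 2 mM MgCl2, 0.5 mM EGTA, 2.5 mM DTT. ADP formed was quantified by ADP-Glo luminescence.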

Test [18] shares this target. In words: qHTS Assay for Inhibitors of CDC-like Kinase 4 (ADP-FP Assay) (AID 1795).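 Further: recombinant human CLK4 phosphorylating RS repeat peptide at 1 µM ATP; on the % scale 0 is the no-effect control and ±100 the full control effect; nearly all actives have a fitted effect of over 60% in size.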 The essentials: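 Recombinant Clk4 (6.25 nM) phosphorylated 100 uM RS repeat peptide with 1 uM ATP in 25 mM Tris pH 7.5, 10 mM MgCl2, 0.5 mM EGTA, 2.5 mM DTT, 0.01% Triton X-100 for 1 h. ADP was detected by Transcreener ADP2 competitive fluorescence polarization after 30 min at room temperature.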

A number with no mark means an inactive call. Records with an inconclusive call do not appear. Active and inactive are the calls of the source. Unless noted, the call rests on the fitted dose curve; in most records, active means well fitted curve in the direction sought with a large enough effect; inconclusive means small, poorly fitted or top-dose-only effect, or another doubt; inactive means no such curve, though single readings can be large; an effect the other way counts as inactive or inconclusive.

Cytochrome P450 1A2 (Homo sapiens), sequence (P05177 whole entry, looked up): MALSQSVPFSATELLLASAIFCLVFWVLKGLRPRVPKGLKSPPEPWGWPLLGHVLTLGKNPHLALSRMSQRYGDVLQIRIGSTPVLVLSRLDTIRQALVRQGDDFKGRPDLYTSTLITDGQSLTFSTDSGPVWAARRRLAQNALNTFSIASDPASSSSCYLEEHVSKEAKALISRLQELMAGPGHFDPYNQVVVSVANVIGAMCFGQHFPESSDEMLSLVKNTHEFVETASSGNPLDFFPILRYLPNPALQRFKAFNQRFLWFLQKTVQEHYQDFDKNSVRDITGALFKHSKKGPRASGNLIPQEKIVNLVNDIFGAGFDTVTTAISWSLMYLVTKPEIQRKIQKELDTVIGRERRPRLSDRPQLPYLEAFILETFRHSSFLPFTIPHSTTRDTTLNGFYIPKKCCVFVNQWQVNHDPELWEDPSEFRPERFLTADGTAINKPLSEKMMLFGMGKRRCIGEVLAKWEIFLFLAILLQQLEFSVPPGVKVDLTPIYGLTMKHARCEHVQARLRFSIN
Cytochrome P450 3A4 (Homo sapiens), sequence (P08684 whole entry, looked up): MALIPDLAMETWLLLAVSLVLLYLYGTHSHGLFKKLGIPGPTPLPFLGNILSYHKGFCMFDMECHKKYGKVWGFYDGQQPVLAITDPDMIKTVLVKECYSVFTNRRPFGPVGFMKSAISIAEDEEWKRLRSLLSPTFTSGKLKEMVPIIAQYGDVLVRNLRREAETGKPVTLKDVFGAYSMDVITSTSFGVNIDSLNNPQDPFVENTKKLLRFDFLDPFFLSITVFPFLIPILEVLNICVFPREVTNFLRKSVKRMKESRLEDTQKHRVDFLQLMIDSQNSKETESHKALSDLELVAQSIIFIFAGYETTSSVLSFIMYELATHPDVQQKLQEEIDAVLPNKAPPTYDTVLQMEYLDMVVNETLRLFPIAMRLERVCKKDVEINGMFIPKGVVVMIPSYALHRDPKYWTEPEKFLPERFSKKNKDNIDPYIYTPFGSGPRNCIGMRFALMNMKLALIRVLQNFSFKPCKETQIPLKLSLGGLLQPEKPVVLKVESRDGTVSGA
Dual specificity protein kinase CLK4 (Homo sapiens), sequence (Q9HAZ1 whole entry, looked up): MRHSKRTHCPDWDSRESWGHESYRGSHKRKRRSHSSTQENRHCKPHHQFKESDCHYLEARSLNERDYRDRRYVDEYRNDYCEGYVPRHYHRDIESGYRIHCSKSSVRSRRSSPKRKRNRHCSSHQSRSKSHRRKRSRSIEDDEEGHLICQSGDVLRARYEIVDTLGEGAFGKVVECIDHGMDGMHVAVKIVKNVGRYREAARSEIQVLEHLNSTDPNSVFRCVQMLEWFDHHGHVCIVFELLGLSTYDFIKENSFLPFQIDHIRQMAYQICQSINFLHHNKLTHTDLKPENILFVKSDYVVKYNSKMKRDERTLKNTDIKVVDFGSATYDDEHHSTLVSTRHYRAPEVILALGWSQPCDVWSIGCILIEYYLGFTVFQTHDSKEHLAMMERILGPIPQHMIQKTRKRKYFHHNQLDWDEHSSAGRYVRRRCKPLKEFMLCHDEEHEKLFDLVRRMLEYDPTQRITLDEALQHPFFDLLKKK
Cytochrome P450 2C19 (Homo sapiens), sequence (P33261 whole entry, looked up): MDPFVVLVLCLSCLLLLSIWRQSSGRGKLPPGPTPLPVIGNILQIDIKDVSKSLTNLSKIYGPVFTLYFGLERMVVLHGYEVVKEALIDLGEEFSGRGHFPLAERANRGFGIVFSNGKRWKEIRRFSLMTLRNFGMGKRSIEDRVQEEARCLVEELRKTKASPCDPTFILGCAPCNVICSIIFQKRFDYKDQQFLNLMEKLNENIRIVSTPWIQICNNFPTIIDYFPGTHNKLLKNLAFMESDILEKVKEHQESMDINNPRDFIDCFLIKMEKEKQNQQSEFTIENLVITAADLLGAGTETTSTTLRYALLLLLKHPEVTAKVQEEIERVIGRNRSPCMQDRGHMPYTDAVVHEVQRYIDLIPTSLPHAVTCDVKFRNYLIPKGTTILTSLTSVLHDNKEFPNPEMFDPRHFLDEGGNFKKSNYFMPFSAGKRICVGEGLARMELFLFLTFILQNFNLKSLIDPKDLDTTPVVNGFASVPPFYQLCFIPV

For `CN(C)C(=O)c1ccc(-c2nc(-n3ccnc3)c3ccccc3n2)cc1`, the Potency in [1] was 20 µM (active); in [4], more than 46 µM; in test [5], more than 46 µM. Also, the activity change, negative = inhibition in test [2] is 2.92%. Further, the activity, negative = inhibition in test [3] was 6.8%. In addition, the Potency result in [6], in test [7], in [8] and in test [9] was “inactive” each time. Also, the result in [10] was inactive.
Take `CNc1nc(-c2cccc(NS(C)(=O)=O)c2)nc2ccccc12`: the Potency is more than 11.4 µM in [11]; 0.398 µM (active) in test [1]; more than 46 µM in test [4]; more than 46 µM in test [5]; 14.1 µM (active) in test [8]. In addition, the activity change, negative = inhibition is -8.82% in [12] and 6.53% in test [2]. The activity, negative = inhibition in test [3] was -10.2%. The Potency result in test [6], in test [7], in test [13] and in test [9] was “inactive” throughout. In test [10], the result was inactive.
On to `CN1CCN(c2ncnc3ccc(-c4cccnc4)cc23)CC1`, for which the Potency in test [11] is more than 11.4 µM; in [4], more than 46 µM; in [5], more than 46 µM; in test [8] it was 12.6 µM (active). Moreover, the activity change, negative = inhibition is -5.19% in test [12] and 17% in test [2]. Also, the activity, negative = inhibition in test [3] is 2.81%. Further, the Potency entry in test [6], in [7], in [13] and in test [9] was “inactive” in each case. Also, the activation in test [14] is -3.4%. In addition, the outcome in [10] was inactive.
In the case of `Clc1ccccc1-c1cc(NCc2ccccc2)ncn1`, the Potency in test [11] was more than 11.4 µM; in [1] it was 3.98 µM (active); in test [4], more than 46 µM; in test [5] it was more than 46 µM; in test [16], 7.94 µM (active); in test [8], 25.1 µM (active). For the same compound, the activity change, negative = inhibition in [12] is 0.871%; in test [2], 1.92%. Besides, the activity, negative = inhibition in test [3] is 4.36%. In addition, the Potency entry in test [6] and in test [15] was “inactive” each time. In addition, the result in test [10] was inactive.
`Cc1ccccc1-c1nccc(NCc2cccnc2)n1`: the Potency was more than 11.4 µM in [11]; 0.2 µM (active) in test [1]; more than 46 µM in [4]; more than 46 µM in [5]; 3.98 µM (active) in test [15]; 5.01 µM (active) in test [16]. Further, the Potency in test [17] is 28.2 µM (active). The activity change, negative = inhibition is 13% in [12] and 3.23% in test [2]. In addition, in [3], the activity, negative = inhibition is -15.6%. In addition, the Potency result in [6], in test [7], in test [18] and in test [9] was “inactive” in each case. For the same compound, the outcome in test [10] was inactive.
Regarding `Cc1noc(C)c1-c1nc(NCCN2CCOCC2)c2ccccc2n1`, the activity change, negative = inhibition in test [12] was -2.23%. For the same compound, the results for the Potency in test [1], in [4] and in [5] were 2.51 µM (active), more than 46 µM and more than 46 µM, respectively. Also, in test [3], the activity, negative = inhibition was -0.501%. The Potency result in [6], in test [7], in [13], in test [8], in [18] and in [9] was “inactive” throughout. For the same compound, the outcome in [10] was inactive.
On to `Clc1ccccc1-c1nccc(NCc2ccccc2)n1`, for which the activity change, negative = inhibition in [12] is 12.5%; in [2] it was 10.7%. Besides, the Potency in [1] is 3.16 µM (active); in [4], more than 46 µM; in [5], more than 46 µM; in [9], 28.2 µM (active). Besides, the activity, negative = inhibition in test [3] was -6.25%. Further, the Potency result in [6], in test [8] and in test [18] was “inactive” in each case. Also, in [10], the result was inactive.
